# In PMC7862700, “An all-to-all approach to the identification of sequence-specific readers for epigenetic DNA modifications on cytosine”:
# Legend:
# Test in all cases: DAPPL (digital affinity profiling via proximity ligation, sequencing); 10 mM Tris-HCl pH 7.5, 50 mM NaCl, 1 mM DTT, 4% glycerol, room temperature, 30 min; GST-TFs on glutathione beads, 16-mer random dsDNA library, 0.1% formaldehyde crosslink after washing; high values mean tight binding
# [1] = target: T1, FEV (Homo sapiens, UniProt Q99581 1-238); settings: protein: recombinant; tags: N-terminal GST; dsDNA, one strand shown
# T1 sequence: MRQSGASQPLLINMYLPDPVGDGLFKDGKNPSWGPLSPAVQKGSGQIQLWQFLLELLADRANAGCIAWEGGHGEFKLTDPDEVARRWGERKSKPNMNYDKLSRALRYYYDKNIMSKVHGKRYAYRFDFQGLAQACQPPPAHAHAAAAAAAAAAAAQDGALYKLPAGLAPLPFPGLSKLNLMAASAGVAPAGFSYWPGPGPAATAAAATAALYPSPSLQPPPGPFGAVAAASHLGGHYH
# Method in brief: (§1)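 Binding signal is each hexamer's read frequency for a factor divided by its frequency in the tag-only sample. The factors were GST-fused human transcription factors from yeast, captured on glutathione beads, DNA-barcoded and pooled with that sample. Pools were incubated with 200 nmole of a random double-stranded 16-mer DNA library in Tris/NaCl/DTT/glycerol buffer at room temperature for 30 min, then washed, crosslinked with 0.1% formaldehyde, proximity-ligated with BsaI/T4 ligase (1 h, 37 °C), PCR-amplified and sequenced on an Illumina NextSeq500.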
# [2] = target: ETV5 (Homo sapiens, UniProt P41161 1-510); settings: protein: recombinant; tags: N-terminal GST; dsDNA, one strand shown
# Sequence of ETV5 (P41161 whole entry): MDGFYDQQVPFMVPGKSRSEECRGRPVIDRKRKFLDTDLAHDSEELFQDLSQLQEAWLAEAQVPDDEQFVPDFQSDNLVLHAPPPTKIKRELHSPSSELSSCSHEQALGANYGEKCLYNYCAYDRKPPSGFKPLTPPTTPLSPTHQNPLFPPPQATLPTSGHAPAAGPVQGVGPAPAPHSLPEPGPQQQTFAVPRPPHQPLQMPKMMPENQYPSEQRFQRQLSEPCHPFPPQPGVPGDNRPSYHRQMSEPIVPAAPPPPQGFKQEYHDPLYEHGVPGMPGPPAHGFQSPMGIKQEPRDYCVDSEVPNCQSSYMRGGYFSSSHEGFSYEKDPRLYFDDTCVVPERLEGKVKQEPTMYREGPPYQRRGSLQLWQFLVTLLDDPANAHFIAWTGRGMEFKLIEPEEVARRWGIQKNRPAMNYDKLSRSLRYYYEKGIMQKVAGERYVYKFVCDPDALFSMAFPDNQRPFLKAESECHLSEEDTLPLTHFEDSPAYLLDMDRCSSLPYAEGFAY
# Method in brief: as §1
# [3] = target: HSF1 (Homo sapiens, UniProt Q00613 1-529); settings: protein: recombinant; tags: N-terminal GST; chain copies: 3; dsDNA, one strand shown
# Sequence of HSF1 (Q00613 whole entry): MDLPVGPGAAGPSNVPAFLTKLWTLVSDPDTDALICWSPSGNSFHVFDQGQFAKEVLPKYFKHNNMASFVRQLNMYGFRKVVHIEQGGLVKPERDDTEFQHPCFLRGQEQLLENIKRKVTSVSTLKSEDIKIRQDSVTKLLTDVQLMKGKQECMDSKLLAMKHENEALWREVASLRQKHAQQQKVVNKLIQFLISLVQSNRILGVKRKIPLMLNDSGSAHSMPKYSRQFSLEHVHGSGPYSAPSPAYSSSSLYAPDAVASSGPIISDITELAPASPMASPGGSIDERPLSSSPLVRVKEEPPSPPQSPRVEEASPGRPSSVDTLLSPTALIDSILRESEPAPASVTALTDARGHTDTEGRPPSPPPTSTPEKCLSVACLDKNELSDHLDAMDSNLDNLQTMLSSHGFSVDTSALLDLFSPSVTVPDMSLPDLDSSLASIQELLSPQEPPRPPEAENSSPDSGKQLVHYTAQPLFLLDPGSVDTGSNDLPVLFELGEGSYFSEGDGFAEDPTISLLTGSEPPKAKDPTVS
# Method in brief: as §1
# [4] = target: T2, SPIC (Homo sapiens, UniProt Q8N5J4 1-248); settings: protein: recombinant; tags: N-terminal GST; dsDNA, one strand shown
# T2 sequence: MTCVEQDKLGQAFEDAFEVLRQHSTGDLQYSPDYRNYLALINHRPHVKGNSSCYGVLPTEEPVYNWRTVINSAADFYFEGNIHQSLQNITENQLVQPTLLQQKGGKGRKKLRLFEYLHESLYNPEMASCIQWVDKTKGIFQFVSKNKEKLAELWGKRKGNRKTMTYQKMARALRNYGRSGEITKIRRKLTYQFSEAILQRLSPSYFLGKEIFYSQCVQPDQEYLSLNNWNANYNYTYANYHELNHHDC
# Method in brief: as §1
# [5] = target: ELF4 (Homo sapiens, UniProt Q99607 1-663); settings: protein: recombinant; tags: N-terminal GST; dsDNA, one strand shown
# Sequence of ELF4 (Q99607 whole entry): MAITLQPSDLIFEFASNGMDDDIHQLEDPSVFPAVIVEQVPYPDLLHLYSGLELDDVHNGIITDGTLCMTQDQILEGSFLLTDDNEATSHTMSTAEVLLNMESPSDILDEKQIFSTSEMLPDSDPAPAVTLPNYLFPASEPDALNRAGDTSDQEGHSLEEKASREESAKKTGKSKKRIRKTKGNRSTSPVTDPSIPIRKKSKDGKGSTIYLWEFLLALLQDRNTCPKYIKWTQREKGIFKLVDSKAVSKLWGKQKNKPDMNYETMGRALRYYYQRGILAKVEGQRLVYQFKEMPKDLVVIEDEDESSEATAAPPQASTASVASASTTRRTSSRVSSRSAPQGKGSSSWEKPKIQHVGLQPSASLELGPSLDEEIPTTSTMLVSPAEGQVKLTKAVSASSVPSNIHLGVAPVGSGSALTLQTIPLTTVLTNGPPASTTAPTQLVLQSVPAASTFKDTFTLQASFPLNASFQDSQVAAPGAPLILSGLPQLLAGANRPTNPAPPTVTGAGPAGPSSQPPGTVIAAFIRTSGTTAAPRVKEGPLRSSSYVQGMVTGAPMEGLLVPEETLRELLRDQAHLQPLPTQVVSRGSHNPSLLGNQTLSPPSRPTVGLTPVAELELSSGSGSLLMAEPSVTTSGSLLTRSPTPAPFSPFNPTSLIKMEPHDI
# Method in brief: as §1
# [6] = target: T3, ELK4 (Homo sapiens, UniProt P28324-2 1-405); settings: protein: recombinant; tags: N-terminal GST; dsDNA, one strand shown
# T3 sequence: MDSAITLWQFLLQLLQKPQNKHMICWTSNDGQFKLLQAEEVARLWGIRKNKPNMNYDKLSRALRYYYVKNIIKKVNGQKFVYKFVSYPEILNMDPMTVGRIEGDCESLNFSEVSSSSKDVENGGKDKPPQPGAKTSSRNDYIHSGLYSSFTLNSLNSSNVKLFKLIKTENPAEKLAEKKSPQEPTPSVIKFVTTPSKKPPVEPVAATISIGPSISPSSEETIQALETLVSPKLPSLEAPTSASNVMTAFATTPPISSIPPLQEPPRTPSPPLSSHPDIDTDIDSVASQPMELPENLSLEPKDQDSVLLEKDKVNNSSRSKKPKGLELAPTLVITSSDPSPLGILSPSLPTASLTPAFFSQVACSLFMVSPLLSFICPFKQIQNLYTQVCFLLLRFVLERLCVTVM
# Method in brief: as §1
# [7] = target: T4, ETV2 (Homo sapiens, UniProt O00321 1-342); settings: protein: recombinant; tags: N-terminal GST; dsDNA, one strand shown
# T4 sequence: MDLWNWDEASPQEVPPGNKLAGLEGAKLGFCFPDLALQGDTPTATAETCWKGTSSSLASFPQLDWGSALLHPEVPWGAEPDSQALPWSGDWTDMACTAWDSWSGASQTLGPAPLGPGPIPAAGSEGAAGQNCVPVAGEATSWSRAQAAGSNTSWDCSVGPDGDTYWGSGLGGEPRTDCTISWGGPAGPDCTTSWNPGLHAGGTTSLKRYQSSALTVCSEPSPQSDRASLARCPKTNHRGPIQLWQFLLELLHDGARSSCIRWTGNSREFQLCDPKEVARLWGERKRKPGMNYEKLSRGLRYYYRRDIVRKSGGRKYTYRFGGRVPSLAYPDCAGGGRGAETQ
# Method in brief: as §1
# [8] = target: T5, ELF3 (Homo sapiens, UniProt P78545 1-371); settings: protein: recombinant; tags: N-terminal GST; dsDNA, one strand shown
# T5 sequence: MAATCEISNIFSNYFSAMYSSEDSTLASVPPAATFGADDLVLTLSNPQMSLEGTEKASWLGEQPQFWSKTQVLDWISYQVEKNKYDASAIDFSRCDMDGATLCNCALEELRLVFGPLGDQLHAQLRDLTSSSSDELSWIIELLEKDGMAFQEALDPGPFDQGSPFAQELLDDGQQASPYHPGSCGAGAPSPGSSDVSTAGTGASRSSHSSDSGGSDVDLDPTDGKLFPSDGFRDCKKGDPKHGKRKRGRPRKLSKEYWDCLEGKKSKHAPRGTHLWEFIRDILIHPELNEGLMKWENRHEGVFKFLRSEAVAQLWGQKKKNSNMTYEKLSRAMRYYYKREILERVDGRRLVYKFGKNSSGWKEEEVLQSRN
# Method in brief: as §1
# [9] = target: CRX (Homo sapiens, UniProt O43186 1-299); settings: protein: recombinant; tags: N-terminal GST; dsDNA, one strand shown
# Sequence of CRX (O43186 whole entry): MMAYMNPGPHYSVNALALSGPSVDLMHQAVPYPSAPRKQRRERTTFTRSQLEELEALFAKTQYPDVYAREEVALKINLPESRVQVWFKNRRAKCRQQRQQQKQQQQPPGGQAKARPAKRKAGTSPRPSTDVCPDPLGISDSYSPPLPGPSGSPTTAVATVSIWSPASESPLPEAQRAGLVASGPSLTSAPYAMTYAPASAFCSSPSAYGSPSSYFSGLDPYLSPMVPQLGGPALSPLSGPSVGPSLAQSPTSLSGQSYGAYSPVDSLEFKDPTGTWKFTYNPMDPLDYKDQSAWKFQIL
# Method in brief: as §1
# [10] = target: ETV1 (Homo sapiens, UniProt P50549 1-477); settings: protein: recombinant; tags: N-terminal GST; dsDNA, one strand shown
# Sequence of ETV1 (P50549 whole entry): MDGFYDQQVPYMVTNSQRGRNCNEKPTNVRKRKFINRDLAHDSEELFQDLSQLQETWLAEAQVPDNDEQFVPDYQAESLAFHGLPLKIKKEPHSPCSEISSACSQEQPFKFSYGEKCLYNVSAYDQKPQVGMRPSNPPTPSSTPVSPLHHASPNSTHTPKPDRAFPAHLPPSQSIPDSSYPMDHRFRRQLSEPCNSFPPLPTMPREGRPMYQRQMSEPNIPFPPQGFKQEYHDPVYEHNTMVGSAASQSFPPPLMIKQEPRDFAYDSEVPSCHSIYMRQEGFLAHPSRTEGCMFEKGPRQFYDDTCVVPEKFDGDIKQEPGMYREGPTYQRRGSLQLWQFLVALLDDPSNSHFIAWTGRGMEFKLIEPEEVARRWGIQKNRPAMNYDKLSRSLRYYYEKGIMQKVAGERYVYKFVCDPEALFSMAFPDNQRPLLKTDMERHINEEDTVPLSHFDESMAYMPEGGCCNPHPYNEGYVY
# Method in brief: as §1
# [11] = target: T6, ERF (Homo sapiens, UniProt P50548 1-548); settings: protein: recombinant; tags: N-terminal GST; dsDNA, one strand shown
# T6 sequence: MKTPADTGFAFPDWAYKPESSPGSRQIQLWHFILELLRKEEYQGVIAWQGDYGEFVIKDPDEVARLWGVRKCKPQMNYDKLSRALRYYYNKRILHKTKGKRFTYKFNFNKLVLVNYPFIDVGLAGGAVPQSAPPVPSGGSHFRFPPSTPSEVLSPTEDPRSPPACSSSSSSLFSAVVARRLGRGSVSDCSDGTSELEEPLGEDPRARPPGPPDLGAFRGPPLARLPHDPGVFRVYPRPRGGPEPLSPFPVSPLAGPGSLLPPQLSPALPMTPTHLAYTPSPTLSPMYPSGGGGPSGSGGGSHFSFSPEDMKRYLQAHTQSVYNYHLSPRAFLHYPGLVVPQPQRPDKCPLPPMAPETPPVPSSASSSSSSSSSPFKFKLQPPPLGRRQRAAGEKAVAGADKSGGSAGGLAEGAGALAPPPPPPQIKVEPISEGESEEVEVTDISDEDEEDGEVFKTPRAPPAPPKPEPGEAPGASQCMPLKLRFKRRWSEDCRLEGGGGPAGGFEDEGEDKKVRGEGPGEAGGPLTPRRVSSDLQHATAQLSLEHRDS
# Method in brief: as §1
# [12] = target: T7, ETV3L (Homo sapiens, UniProt Q6ZN32 1-361); settings: protein: recombinant; tags: N-terminal GST; dsDNA, one strand shown
# T7 sequence: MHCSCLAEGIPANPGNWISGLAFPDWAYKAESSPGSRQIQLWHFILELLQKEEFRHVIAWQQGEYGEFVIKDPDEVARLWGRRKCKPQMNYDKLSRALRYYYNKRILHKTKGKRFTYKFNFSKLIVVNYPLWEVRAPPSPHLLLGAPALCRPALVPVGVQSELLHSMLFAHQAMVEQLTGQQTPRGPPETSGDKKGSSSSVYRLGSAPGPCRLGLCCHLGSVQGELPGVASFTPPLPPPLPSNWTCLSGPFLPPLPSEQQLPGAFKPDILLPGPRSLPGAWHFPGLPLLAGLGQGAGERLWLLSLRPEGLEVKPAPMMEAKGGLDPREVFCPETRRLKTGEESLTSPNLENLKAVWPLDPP
# Method in brief: as §1
# [13] = target: T8, ETS2 (Homo sapiens, UniProt P15036 1-469); settings: protein: recombinant; tags: N-terminal GST; dsDNA, one strand shown
# T8 sequence: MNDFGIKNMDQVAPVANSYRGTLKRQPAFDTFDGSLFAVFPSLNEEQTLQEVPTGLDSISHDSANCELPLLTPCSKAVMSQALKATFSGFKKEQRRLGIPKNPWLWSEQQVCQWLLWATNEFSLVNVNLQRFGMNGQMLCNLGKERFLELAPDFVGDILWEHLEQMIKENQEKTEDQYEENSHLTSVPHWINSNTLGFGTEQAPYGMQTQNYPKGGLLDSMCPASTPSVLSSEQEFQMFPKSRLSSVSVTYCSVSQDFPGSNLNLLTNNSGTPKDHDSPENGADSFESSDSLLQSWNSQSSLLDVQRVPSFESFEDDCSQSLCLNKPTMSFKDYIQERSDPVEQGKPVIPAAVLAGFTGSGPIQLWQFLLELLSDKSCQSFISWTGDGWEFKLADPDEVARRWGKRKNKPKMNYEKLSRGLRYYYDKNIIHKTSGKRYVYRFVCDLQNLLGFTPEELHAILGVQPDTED
# Method in brief: as §1
# [14] = target: T9, SPDEF (Homo sapiens, UniProt O95238 1-335); settings: protein: recombinant; tags: N-terminal GST; dsDNA, one strand shown
# T9 sequence: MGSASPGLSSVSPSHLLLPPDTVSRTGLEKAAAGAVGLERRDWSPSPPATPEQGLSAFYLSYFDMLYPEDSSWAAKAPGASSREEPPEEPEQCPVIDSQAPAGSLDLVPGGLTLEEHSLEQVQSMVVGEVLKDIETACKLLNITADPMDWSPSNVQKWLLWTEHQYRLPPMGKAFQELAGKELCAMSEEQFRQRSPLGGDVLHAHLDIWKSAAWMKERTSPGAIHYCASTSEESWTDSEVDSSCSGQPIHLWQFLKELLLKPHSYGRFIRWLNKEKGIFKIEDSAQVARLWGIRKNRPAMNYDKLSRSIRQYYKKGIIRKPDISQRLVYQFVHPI
# Method in brief: as §1
# [15] = target: T10, ETV7 (Homo sapiens, UniProt Q9Y603 1-341); settings: protein: recombinant; tags: N-terminal GST; dsDNA, one strand shown
# T10 sequence: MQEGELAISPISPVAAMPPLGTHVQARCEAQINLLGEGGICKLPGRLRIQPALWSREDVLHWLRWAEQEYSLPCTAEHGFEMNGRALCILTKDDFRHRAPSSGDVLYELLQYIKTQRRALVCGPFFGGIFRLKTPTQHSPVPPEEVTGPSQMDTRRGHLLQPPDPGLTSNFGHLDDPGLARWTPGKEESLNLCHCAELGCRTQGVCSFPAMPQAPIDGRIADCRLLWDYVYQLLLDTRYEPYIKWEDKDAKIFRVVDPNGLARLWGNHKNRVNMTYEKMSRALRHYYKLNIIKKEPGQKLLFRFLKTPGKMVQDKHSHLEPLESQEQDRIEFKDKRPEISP
# Method in brief: as §1
# [16] = target: T11, ELF5 (Homo sapiens, UniProt Q9UKW6-2 1-255); settings: protein: recombinant; tags: N-terminal GST; dsDNA, one strand shown
# T11 sequence: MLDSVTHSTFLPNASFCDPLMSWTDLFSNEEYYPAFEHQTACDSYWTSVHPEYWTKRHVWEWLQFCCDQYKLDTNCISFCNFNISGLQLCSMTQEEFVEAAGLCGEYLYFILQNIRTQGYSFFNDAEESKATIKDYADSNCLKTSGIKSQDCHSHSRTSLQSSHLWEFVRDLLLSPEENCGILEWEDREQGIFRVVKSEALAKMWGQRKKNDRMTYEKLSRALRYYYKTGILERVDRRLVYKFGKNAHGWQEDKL
# Method in brief: as §1
# [17] = target: T12, ETV3 (Homo sapiens, UniProt P41162-2 1-143); settings: protein: recombinant; tags: N-terminal GST; dsDNA, one strand shown
# T12 sequence: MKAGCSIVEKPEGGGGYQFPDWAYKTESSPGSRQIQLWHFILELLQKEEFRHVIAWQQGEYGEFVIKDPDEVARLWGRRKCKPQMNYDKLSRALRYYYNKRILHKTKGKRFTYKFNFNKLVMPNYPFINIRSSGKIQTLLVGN
# Method in brief: as §1
# [18] = target: ETV6 (Homo sapiens, UniProt P41212 1-452); settings: protein: recombinant; tags: N-terminal GST; dsDNA, one strand shown
# Sequence of ETV6 (P41212 whole entry): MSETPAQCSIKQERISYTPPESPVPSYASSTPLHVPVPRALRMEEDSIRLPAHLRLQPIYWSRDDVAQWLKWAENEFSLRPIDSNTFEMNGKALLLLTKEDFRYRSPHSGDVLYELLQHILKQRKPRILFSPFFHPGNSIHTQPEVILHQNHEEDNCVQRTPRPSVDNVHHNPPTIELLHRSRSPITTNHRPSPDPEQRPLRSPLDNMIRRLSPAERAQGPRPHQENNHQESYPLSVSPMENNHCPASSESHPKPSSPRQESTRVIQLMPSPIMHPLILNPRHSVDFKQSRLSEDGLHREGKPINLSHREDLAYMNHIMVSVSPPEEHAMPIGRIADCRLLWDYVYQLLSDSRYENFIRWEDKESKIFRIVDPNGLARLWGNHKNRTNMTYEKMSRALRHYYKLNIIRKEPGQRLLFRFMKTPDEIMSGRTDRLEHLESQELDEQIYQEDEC
# Method in brief: as §1
sequence,measurement,setting,value
ATCTTT,binding signal,[1],"1.19 fold enrichment (6-mer frequency, TF over GST control)"
same,binding signal,[2],"1.16 fold enrichment (6-mer frequency, TF over GST control)"
same,binding signal,[3],"1.58 fold enrichment (6-mer frequency, TF over GST control)"
same,binding signal,[4],"1.35 fold enrichment (6-mer frequency, TF over GST control)"
same,binding signal,[5],"1.22 fold enrichment (6-mer frequency, TF over GST control)"
same,binding signal,[6],"1.29 fold enrichment (6-mer frequency, TF over GST control)"
same,binding signal,[7],"1.15 fold enrichment (6-mer frequency, TF over GST control)"
same,binding signal,[8],"1.17 fold enrichment (6-mer frequency, TF over GST control)"
same,binding signal,[9],"1.76 fold enrichment (6-mer frequency, TF over GST control)"
same,binding signal,[10],"1.24 fold enrichment (6-mer frequency, TF over GST control)"
same,binding signal,[11],"1.22 fold enrichment (6-mer frequency, TF over GST control)"
same,binding signal,[12],"1.34 fold enrichment (6-mer frequency, TF over GST control)"
same,binding signal,[13],"1.18 fold enrichment (6-mer frequency, TF over GST control)"
same,binding signal,[14],"1.17 fold enrichment (6-mer frequency, TF over GST control)"
same,binding signal,[15],"1.13 fold enrichment (6-mer frequency, TF over GST control)"
same,binding signal,[16],"1.21 fold enrichment (6-mer frequency, TF over GST control)"
same,binding signal,[17],"1.21 fold enrichment (6-mer frequency, TF over GST control)"
same,binding signal,[18],"1.2 fold enrichment (6-mer frequency, TF over GST control)"
